# The list is not random: actives were taken first. Their share in the collection is about 1.6%.
# PERK inh – human PERK inhibition, primary cell-based screen. 220,000 tested, 0.17% active. Q9NZJ5. inhibition, % at 5.6 µM. CHO PERK-DD fusion, SEAP luminescence translation reporter. AID 1416;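 active = inhibition above the mean inhibition of all tested compounds plus 3 SD, set separately per screening campaign, cut at about 2.9% in these data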;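 note: PERK kinase domain activated by AP20187 dimerizer at 100 nM; 0% = DMSO with dimerizer and 100% = rapamycin at 8.4 µM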
# eIF4H inh – inhibitors of RNA binding by human eIF4H; eIF4H fluorescence polarization binding assay; 290,000 tested, 0.94% active; inhibition, % at 35 µM; Q15056;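 note: calls also rest on retests at 20 µM and on dose response follow-up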
# eIF4E 4G PPI – inhibitors of eIF4E and eIF4G interaction in translation initiation | TR-FRET eIF4E-eIF4GI(517-606) binding, 2 h | inhibition, % at 21.7 µM | P63073+Q04637 | 220,000 tested, 0.37% active;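 active = inhibition above about 30%, limit read from the data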;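 note: 0% = full FRET control wells and 100% = background wells lacking eIF4GI fragment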
# MLLE-PAM2 inh – inhibitors of microRNA-mediated deadenylation, human PABP1 MLLE binding; P11940; GST-MLLE / FITC-PAM2 fluorescence polarization; inhibition, % at 20 µM; 360,000 tested, 0.36% active; in the data active = inhibition above about 35%, passing the limit was not always enough;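 note: plate controls were DMSO wells with GST-MLLE for no effect and wells lacking GST-MLLE protein for full effect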
# Target sequence (P11940 whole entry, looked up): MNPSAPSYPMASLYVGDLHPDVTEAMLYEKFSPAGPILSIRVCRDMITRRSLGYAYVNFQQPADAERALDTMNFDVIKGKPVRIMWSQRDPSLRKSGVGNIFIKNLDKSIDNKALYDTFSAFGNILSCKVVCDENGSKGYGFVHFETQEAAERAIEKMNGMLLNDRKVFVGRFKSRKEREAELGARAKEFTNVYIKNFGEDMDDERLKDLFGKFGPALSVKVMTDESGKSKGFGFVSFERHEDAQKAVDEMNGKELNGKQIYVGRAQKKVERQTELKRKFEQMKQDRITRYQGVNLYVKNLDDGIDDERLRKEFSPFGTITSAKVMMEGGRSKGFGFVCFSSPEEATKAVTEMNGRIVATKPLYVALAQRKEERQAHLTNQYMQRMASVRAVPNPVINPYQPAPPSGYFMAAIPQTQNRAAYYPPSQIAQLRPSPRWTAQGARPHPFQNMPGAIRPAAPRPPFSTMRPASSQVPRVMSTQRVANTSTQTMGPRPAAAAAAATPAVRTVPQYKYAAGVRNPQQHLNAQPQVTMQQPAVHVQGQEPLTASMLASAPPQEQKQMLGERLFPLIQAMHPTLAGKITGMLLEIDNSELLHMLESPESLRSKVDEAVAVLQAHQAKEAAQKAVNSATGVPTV
# PABP polyA inh – PABP-poly(A) binding inhibition; 290,000 tested, 1% active; P11940; calls only at 35 µM; PABP-poly(A) RNA binding, fluorescence polarization;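 note: calls also rest on retests at 20 µM and on dose response follow-up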
# * hit, by the source's call; i = inactive; u = inconclusive; x = no result shown; + = active, no number; [ ] = another dose, or the depositor's remark. Unless noted, the rule behind the calls is not given here.
SMILES,PERK inh,eIF4H inh,eIF4E 4G PPI,MLLE-PAM2 inh,PABP polyA inh
O=C(N/N=C\c1c(O)ccc2ccccc12)c1ccc(S(=O)(=O)N2CCCCC2)cc1,1,64*,13,-155,+
CN1c2ccccc2C(C)(C)C12CC(c1cccc(S(=O)(=O)N3CCCC3)c1)=NO2 (centres undefined),1,3,17,12,i
c1ccc(Cc2nnc3sc(-c4ccncc4)nn23)cc1,1,-1,3,42*,i
CC(C)(C)c1ccc(/C=N/NC(=S)Nc2cccnc2)cc1,-1,-10,-1,x,i
Cc1ccc(/C=N/NC(=O)C[n+]2ccccc2)s1,0,-4,1,-1,i
COC(=O)[C@@H](NC(=O)Nc1ccc(C(C)=O)cc1)C(C)C,1,57*,3,1,i
CCN1C(=O)[C@H]2[C@H]3CN=C(SCC(=O)c4ccccc4)N3[C@@](C)(C(=O)OC)[C@H]2C1=O,x,x,x,45*,x
O=C(N/N=C/c1ccccn1)c1cccc([N+](=O)[O-])c1,0,8,-1,7,i
CC1(OC(=O)CCc2ccccc2)C(=O)C=C2C=C3CCCN3C=C2C1=O (centres undefined),x,83*,9,3,+
CCOC(=O)CSc1nnc(CSc2nc(C)cc(C)n2)n1Cc1ccco1,0,11,136*[fluorescence artefact?],10,i
CCCCCCCCCC(=O)N/N=C/c1ccc(C)s1,1,-4,52*[fluorescence artefact?],-4,i
CCOC(=O)C1[C@H]2C(=O)N(CCCOC)C[C@]23C=C[C@H]1O3 (some centres undefined),1,-1,0,-9,i
COCCNC(=O)C1(C)CCN(C(=O)c2ccc(OC)c(F)c2)C1 (centres undefined),x,x,x,1,x
O=C1NC(=Nc2ccccc2Cl)S/C1=C\c1cc([N+](=O)[O-])ccc1O,x,66,x,-89,+
O=C(CN(c1ccccc1)S(=O)(=O)c1ccccc1)NCCSCc1ccco1,0,81*,-24,14,i
CC[N+](C)(CC)CCC(c1ccccc1)C1CCCCC1 (centres undefined),x,34,x,-121,+
Cc1no[n+]([O-])c1COc1ccc(/C=C2\NC(=S)NC2=O)cc1,-1,56*,1,x,+
Cc1ccccc1CNC(=O)c1csc([C@H]2C[C@H](O)[C@@H](CO)O2)n1,x,x,x,7,x
NC(=O)c1oc2ccccc2c1NC(=O)C1COc2ccccc2O1 (centres undefined),0,-9,3,12,i
O=C1c2ccccc2CN1Cc1ccccc1,x,-10,x,-5,i
CCc1ccc(N2CC(C(=O)OCC(=O)Nc3ccc([N+](=O)[O-])cc3)CC2=O)cc1 (centres undefined),x,x,x,-12,x
CCc1ccc(NC(=O)C(=O)N/N=C(\C)CC(=O)Nc2ccccn2)cc1,1,98,5,16,+
CC1(C)NC(=O)N(CCC(=O)Nc2ccc(C(C)(C)C)cc2)C1=O,x,x,x,-7,x
O=C(CCCN1C(=O)/C(=C\c2ccccc2)SC1=S)Nc1cccc(C(=O)O)c1,x,0,x,11,i
CCOc1ccc(CN(C)C(=O)c2cccc(S(=O)(=O)N3CCCC3)c2)cc1OC,x,x,x,7,x
SMILES,PERK inh,eIF4H inh,eIF4E 4G PPI,MLLE-PAM2 inh,PABP polyA inh
CC(C)c1cc(C(=O)N2CCCC(C(=O)c3ccc4ccccc4c3)C2)on1 (centres undefined),2.9*,-7,3,9,i
CCCCN1C(=O)/C(=C2\SC(N3CCCCC3)=NC2=O)c2ccccc21,0,-8,-1,40*,i
Cc1cc(SCC(=O)c2ccc(O)c(O)c2)n2nc(C)c(-c3ccccc3)c2n1,-1,-3,-6,-15,i
COc1ccc(C(=O)OCCCc2cc3ccccc3c(=O)o2)cc1,x,x,x,4,x
Cc1cc(NC(=O)COC(=O)[C@@H]2CCCN2C(=O)c2cccs2)no1,x,x,x,4,x
Cc1ccc(CNC(=O)c2ccc(COc3ccccc3)cc2)cc1,1,-9,2,9,i
N#C/C(=C\c1ccc(-c2ccc([N+](=O)[O-])cc2)o1)C(=O)Nc1nc(-c2cccs2)cs1,0,9,31*,-17,i
CC(NC(=O)c1ccccc1Br)C1CC2CCC1C2 (centres undefined),x,x,x,18,x
CCCN(CC(=O)Nc1cc(C)on1)CC(=O)Nc1ccccc1C,x,x,x,-2,x
CC(C)CCNC(=O)C(C)N(C(=O)c1snc(C(N)=O)c1N)c1cnc2ccccc2c1 (centres undefined),0,5,2,-4,+
Cc1ccc(C(=O)O)cc1N1C(=O)c2cccc3c([N+](=O)[O-])ccc(c23)C1=O,x,101*,x,21,+
Cc1nc2ncccn2c1-c1csc(NCc2ccco2)n1,0,73,1,25,+
CC(=O)C(Sc1nccc(-c2cccs2)n1)C(C)=O,0,3,2,36*,i
O=C(O)COc1ccccc1C(Nc1ccccn1)c1cc(Cl)c2cccnc2c1O (centres undefined),1,54*,20,32,+
CC(=O)N(c1cc(C)ccc1C)c1ccccc1[N+](=O)[O-],x,x,x,3,x
Cc1cc2cc(CNC(=O)COc3ccccc3)ccc2n1C,0,9,2,50*,i
CC(C)c1ccc(NC(=O)Nc2nc(C(N)c3ccccc3Cl)cs2)cc1 (centres undefined),x,x,x,-1,x
O=C(N/N=C/c1ccc(O)c(O)c1)N/N=C/c1ccc(O)c(O)c1,x,56*,x,-8,i
Cc1c(-n2c(SCC(=O)O)nnc2-c2ccccc2Br)c(=O)n(-c2ccccc2)n1C,0,-11,-10,4,i
COc1ccc([N+](=O)[O-])cc1NC(=O)C1CCCO1 (centres undefined),1,-6,14,12,i
CCOc1cccc(=O)c2c(C)n(CC(=O)c3ccccc3)c(C)c12,-1,52,1,-27,i
Cc1ccc(-n2nc3ccc(NC(=S)NC(=O)/C=C/c4ccco4)cc3n2)cc1,1,88,-3,-7,+
COc1ccc([C@@H]2CC=C(C(=O)O)[C@H](c3ccc(Cl)cc3)N2S(=O)(=O)c2ccc(C)cc2)cc1OC,x,x,x,-9,x
COc1cc2c(cc1OC)-c1cc(NCc3ccccn3)nc(=O)n1CC2,1,-7,88*,4,i
Oc1ccc(Nc2ccc3ccccc3c2)cc1,x,x,x,14,x
OC(CN1CCNCC1)Cn1ccc2ccccc21 (centres undefined),x,-2,x,x,i
COC(=O)C1=C(C)NC(=O)/C1=C\c1cc(C)n(-c2cc(C)cc(C)c2)c1C,-1,83*,-16,-5,+
O=C(O)c1ccc(/C=N/NC(=O)c2ccc3c(c2)OCCO3)cc1,x,-7,x,4,i

# Compound activity (PubChem)
